The results in this text go back to PubChem BioAssay (Tox21).

Assay [1] can be described thus: qHTS assay to identify small molecule agonists of the estrogen related receptor signaling pathway with the pleiotropic PPARgamma coactivator (PGC) (AID 1224823). In outline:
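In this quantitative high-throughput screen, an 18 h, 37 C treatment of PGC/ERR cells with compounds in DMSO preceded a One-Glo luminescence read taken after 30 min at room temperature.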

The nature of assay [2]: qHTS assay to identify small molecule antagonists of the estrogen related receptor (ERR) signaling pathway from Tox21 library - cell viability counter screen (AID 1224834). Also: nearly all actives have a fitted effect of over 30% in size. In outline: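 Seeded ERR cells were rested 6 h at 37 C/5% CO2 before compounds, positive and negative controls or DMSO were added. Incubation continued for 17.5 h, and viability was then quantified by CellTiter-Fluor fluorescence.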

For assay [3], the target named is Luciferin 4-monooxygenase (Photinus pyralis) (UniProt P08659). The experiment in a line: qHTS assay to identify small molecule inhibitors of firefly luciferase (AID 1224835). Also: nearly all actives have a fitted effect of over 25% in size. Also: potency is read from the fitted curve at half-maximal effect. The method in brief:
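Biochemical qHTS: compounds run as interplate titrations against purified firefly enzyme, with D-luciferin and ATP each at its KM concentration. Light output recorded by CCD imaging.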

A short description of assay [4]: qHTS assay to identify small molecule agonists of the constitutive androstane receptor (CAR) signaling pathway - cell viability counter screen (AID 1224836). Also: series mostly up to about 92 µM; nearly all actives have a fitted effect of over 45% in size. In outline: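 Fluorescence from CellTiter-Fluor indicates live cells after 23 h exposure. The human hepatoma line expresses hCAR and a CYP2B6-2.2kb reporter. Incubation medium contains 0.75 uM PK11195 (final).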

The nature of assay [5]: qHTS assay to identify small molecule antagonists of the constitutive androstane receptor (CAR) signaling pathway - cell viability counter screen (AID 1224837). Also: series mostly up to about 92 µM; nearly all actives have a fitted effect of over 45% in size. The method in brief: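 To flag cytotoxic false antagonists, HepG2 hCAR/CYP2B6-2.2kb cells were treated 23 hr with 15-concentration compound series and 50 nM CITCO at 37 C/5% CO2; CellTiter-Fluor fluorescence was the measured end point.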

For assay [6], the target named is Nuclear receptor subfamily 1 group I member 3 (Homo sapiens) (UniProt Q14994). The experiment in a line: qHTS assay to identify small molecule antagonists of the constitutive androstane receptor (CAR) signaling pathway (AID 1224838).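 Also: HepG2 cells stably expressing hCAR with CYP2B6 luciferase reporter stimulated by CITCO; nearly all actives have a fitted effect of over 40% in size.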 In outline:
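Human hepatoma HepG2 cells expressing hCAR and a CYP2B6 promoter (2.2 kb) luciferase construct; compound titration (15 points) with 50 nM CITCO final, 24 h at 37 C/5% CO2; luminescence via ONE-Glo after 30 min at room temperature.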

Assay [7] has the same target. The experiment in a line: qHTS assay to identify small molecule agonists of the constitutive androstane receptor (CAR) signaling pathway (AID 1224839).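 Also: HepG2 cells stably carrying human CAR and a CYP2B6 luciferase reporter; series mostly up to about 92 µM; nearly all actives have a fitted effect of over 15% in size.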 The method in brief: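 Stable hCAR/CYP2B6-2.2kb HepG2 line in DMEM with 10% FBS; compounds (15 concentrations) and 0.75 uM PK11195 final, 24 h at 37 C/5% CO2, then ONE-Glo luminescence after 30 min.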
Assay [8] can be described thus: qHTS assay to identify small molecule antagonists of the estrogen related receptor signaling pathway with the pleiotropic PPARgamma coactivator (PGC) from Tox21 10K library - cell viability counter screen (AID 1224840; active = well fitted cell-killing curve with a large enough effect in the repeat runs, not every such curve was filed as active; also: nearly all actives have a fitted effect of over 40% in size). In outline: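 Seeded PGC/ERR cells (2,000/well, 6 h, 37 C/5% CO2) get compound by pin tool; 17.5 h incubation at 37 C; CellTiter-Fluor added, 30 min, fluorescence measured.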

Assay [9] can be described thus: qHTS assay to identify small molecule antagonists of the estrogen related receptor signaling pathway with the pleiotropic PPARgamma coactivator (PGC) from Tox21 10K library (AID 1224841; call rule not given here; also: series mostly up to about 92 µM; actives are mostly falling curves and most rising ones were filed inactive; nearly all actives have a fitted effect of over 50% in size). In outline: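 Test chemicals dissolved in DMSO were applied to pre-incubated (6 h) PGC/ERR cells at 2,000 cells/well for an 18 h, 37 C treatment; reporter luminescence was then read using One-Glo.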

Assay [10] can be described thus: qHTS assay to identify small molecule agonists of the estrogen related receptor signaling pathway with the pleiotropic PPARgamma coactivator (PGC) from Tox21 10K library (AID 1224842). Also: nearly all actives have a fitted effect of over 15% in size. The method in brief: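 PGC/ERR reporter cell line, 2,000 cells per well, incubated 6 h at 37 C before 23 nL compound in DMSO was added. After 18 h at 37 C, One-Glo luminescence read following 30 min at room temperature.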

In assay [11] the target is Thyrotropin receptor (Homo sapiens) (UniProt P16473). Nature of the assay: qHTS assay to identify small molecule agonists of the thyroid stimulating hormone receptor (TSHR) signaling pathway (AID 1224843; calls by dose curve; also: nearly all actives have a fitted effect of over 45% in size). The method in brief:
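HEK293/TSHR, 800 cells/well; cpd 30 min RT; add cAMP-d2 + anti-cAMP-cryptate, 1 h RT; fluorescence read on plate reader. 15-pt titration, n=3.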

A short description of assay [12]: qHTS assay to identify small molecule agonists of the hypoxia (HIF-1) signaling pathway - cell viability counter screen (AID 1224844; calls by dose curve; also: nearly all actives have a fitted effect of over 50% in size). The method in brief:
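HRE-bla ME-180; 0.5% dFBS; cpd 17 h, 37C, 5% CO2; CellTiter-Glo lum., 30 min RT, post-FRET read, same wells.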

Assay [13] in a line: qHTS assay to identify small molecule agonists of H2AX (AID 1224845; active = well fitted activation curve with a large enough effect in the signal ratio in the repeat runs, not every such curve was filed as active; the % refers to the signal ratio). The method in brief:
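Wild-type CHO-K1 cells, plated overnight, exposed 3hr at 37C to 15 concentrations (0.76% DMSO final). Lysed, then HTRF anti-pH2AX (S139) cryptate and anti-H2AX-d2 antibodies, 24 hr room temperature; 665/620 nm emission read.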

Assay [14] is described as follows: qHTS assay to identify small molecule antagonists of the estrogen related receptor (ERR) signaling pathway from Tox21 library (AID 1224848). Also: nearly all actives have a fitted effect of over 50% in size. In outline:
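Compounds dissolved in DMSO are pin-transferred onto ERR reporter cells (2,000 per well) that have settled for 6 h at 37 C. Plates then incubate 18 h at 37 C before ONE-Glo luciferase reagent and a luminescence read 30 min later.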

A short description of assay [15]: qHTS assay to identify small molecule agonists of the estrogen related receptor (ERR) signaling pathway from Tox21 library (AID 1224849; calls by dose curve; also: nearly all actives have a fitted effect of over 15% in size). The method in brief: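 Tox21 compounds tested for ERR agonism in an NTP reporter cell line: 18 h treatment at 37 C, then ONE-Glo luminescence.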
Assay [16] can be described thus: qHTS RealTime-Glo MT Cell Viability Assay in HepG2 cells - 24 hour (AID 1224867). Also: nearly all actives have a fitted effect of over 50% in size. The method in brief:
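Compound treatment began 5 h after plating HepG2 cells (600/well) with NanoLuc luciferase and prosubstrate. Plates stayed at 37 C for 40 h; luminescence was captured at six time points, 0 h through 40 h.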

Assay [17] can be described thus: qHTS RealTime-Glo MT Cell Viability Assay in HEK293 cells - 32 hour (AID 1224868). In outline: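 Quantitative high-throughput screen of the Tox21 10K library in HEK293: cells and RealTime-Glo reagents plated together, compound added at 5 h, luminescence monitored through 40 h at 37 C.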
The nature of assay [18]: A CellTox Green Cytotoxicity Assay to monitor cytotoxicity in HEK293 cells - 0 hour (AID 1224869). Also: nearly all actives have a fitted effect of over 50% in size. In outline:
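Tox21 screen in HEK293: membrane-impermeant cyanine dye fluoresces on binding dead-cell DNA; compound pinned 5 h post-seeding, plates held at 37 C, signal read repeatedly through 40 h.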

A short description of assay [19]: qHTS assay to identify small molecule agonists of the hypoxia (HIF-1) signaling pathway (AID 1224846; active = well fitted activation curve with a large enough effect in the signal ratio in the repeat runs, not every such curve was filed as active; the % refers to the signal ratio). The method in brief: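 Reporter induction in HRE-bla ME-180 cells is taken as agonism: cells sit 5 hrs after plating, receive compounds or DMSO only, incubate 17 hrs at 37C under 5% CO2, and are loaded with CCF4-AM for beta-lactamase FRET measurement.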
A short description of assay [20]: qHTS assay to identify small molecule agonists of H2AX - cell viability counter screen (AID 1224847; calls by dose curve; also: top concentration of the series differs between compounds; nearly all actives have a fitted effect of over 30% in size). The method in brief:
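Viability of CHO-K1 (wild type) cells after 3 hr compound exposure was measured by CellTiter-Glo luminescence.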

Results filed as inconclusive are left out. Calls of active or inactive are those of the source. Unless noted, calls follow the shape of the dose curve; as a rule, active = well fitted curve in the direction sought with a large enough effect in the repeat runs; inconclusive = weak or mixed curves; inactive = no such curve, though single readings can be large; an effect the other way counts as inactive or inconclusive.

Sequence of Luciferin 4-monooxygenase (Photinus pyralis) (P08659 whole entry, looked up): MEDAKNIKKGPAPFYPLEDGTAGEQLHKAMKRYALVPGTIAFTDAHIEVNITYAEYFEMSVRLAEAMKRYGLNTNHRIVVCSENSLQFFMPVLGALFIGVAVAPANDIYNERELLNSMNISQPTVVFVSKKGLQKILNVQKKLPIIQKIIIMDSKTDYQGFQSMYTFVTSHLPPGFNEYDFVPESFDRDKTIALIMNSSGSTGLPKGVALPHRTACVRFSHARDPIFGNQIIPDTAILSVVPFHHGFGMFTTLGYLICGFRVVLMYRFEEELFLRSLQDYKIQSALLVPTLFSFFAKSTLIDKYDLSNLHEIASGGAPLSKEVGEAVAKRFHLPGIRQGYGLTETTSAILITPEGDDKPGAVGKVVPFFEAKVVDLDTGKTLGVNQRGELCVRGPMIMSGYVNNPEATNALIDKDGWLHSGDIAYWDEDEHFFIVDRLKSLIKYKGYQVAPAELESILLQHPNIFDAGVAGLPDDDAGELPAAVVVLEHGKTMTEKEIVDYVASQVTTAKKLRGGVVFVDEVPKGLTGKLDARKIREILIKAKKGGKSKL
Sequence of Nuclear receptor subfamily 1 group I member 3 (Homo sapiens) (Q14994 whole entry, looked up): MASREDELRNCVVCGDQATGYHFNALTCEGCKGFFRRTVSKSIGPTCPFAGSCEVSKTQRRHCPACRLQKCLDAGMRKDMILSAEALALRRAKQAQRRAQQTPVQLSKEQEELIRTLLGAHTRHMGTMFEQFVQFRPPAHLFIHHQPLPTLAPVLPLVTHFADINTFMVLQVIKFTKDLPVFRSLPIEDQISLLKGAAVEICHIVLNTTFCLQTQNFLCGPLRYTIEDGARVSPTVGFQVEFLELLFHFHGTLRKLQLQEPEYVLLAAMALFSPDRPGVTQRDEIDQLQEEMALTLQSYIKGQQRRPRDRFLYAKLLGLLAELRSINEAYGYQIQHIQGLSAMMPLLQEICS
Sequence of Thyrotropin receptor (Homo sapiens) (P16473 whole entry, looked up): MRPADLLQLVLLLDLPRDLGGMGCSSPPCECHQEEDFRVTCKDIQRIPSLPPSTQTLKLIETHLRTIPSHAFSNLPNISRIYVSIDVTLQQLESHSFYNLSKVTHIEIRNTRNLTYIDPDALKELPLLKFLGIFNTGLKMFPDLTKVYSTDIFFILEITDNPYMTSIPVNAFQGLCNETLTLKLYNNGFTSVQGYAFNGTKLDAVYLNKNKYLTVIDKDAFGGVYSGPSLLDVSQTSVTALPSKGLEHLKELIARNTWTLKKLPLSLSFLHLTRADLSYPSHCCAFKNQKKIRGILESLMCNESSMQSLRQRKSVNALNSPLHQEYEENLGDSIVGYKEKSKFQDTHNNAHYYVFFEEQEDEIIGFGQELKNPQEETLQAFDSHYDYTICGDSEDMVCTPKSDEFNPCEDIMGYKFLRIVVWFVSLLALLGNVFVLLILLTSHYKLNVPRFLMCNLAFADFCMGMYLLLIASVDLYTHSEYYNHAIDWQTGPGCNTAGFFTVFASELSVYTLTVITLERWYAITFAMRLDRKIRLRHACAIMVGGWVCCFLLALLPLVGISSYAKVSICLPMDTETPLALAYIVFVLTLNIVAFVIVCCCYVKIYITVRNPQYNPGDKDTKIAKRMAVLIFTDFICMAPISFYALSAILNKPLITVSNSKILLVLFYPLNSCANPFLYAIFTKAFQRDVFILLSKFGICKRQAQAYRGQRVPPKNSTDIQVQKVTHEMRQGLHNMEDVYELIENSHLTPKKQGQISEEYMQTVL

Regarding `CC(C)(Oc1ccc(CCNC(=O)c2ccc(Cl)cc2)cc1)C(=O)O`, the call in assay [1], in assay [6], in assay [10], in assay [11], in assay [12] and in [13] was inactive. The result in [14], in assay [15] and in [18] was inactive. For the same molecule, the Potency entry in assay [2], in assay [4], in assay [5], in assay [7], in [8] and in [9] was “inactive” in each case. Also, the Potency result in [16] and in assay [17] was “inactive” throughout. Also, in assay [3], the Potency was 35.6 µM (active).

For the molecule `CC(C)c1cccc(C(C)C)c1`, the Potency result in assay [2], in assay [3], in assay [4], in [5], in assay [8] and in assay [9] was “inactive” throughout. For the same molecule, the Potency entry in assay [17] was “inactive”. Besides, the molecule was called inactive in assay [10], in assay [11], in assay [12], in assay [13], in [19] and in assay [14]. Besides, the molecule was classed as inactive in [15] and in assay [18].

`CCCCCCC=O`: the Potency entry in assay [2], in assay [3], in [4], in assay [5], in assay [8] and in assay [16] was “inactive” in each case. The Potency result in assay [17] was “inactive”. Moreover, the molecule was called inactive in assay [11], in [12], in assay [13], in assay [19], in [20] and in assay [18].

As to `C=CC(=O)OCCC(=O)O`, the Potency result in assay [2], in assay [3], in assay [4], in [5], in assay [7] and in assay [8] was “inactive” in each case. Besides, the Potency entry in assay [9], in assay [16] and in assay [17] was “inactive” in each case. In addition, the outcome in assay [6], in [12], in assay [13], in assay [19], in [20] and in [14] was inactive. Besides, the result in assay [15] and in assay [18] was inactive.

Regarding `COc1ccc([N+](=O)[O-])cc1N`, the Potency result in [2], in assay [3], in [4], in assay [5], in assay [7] and in [8] was “inactive” throughout. The Potency result in assay [16] and in assay [17] was “inactive” in each case. Further, the result in assay [6], in assay [12], in assay [13], in assay [19], in assay [20] and in assay [18] was inactive.

For `CCCCCCO`, the Potency result in assay [2], in assay [3], in assay [4], in assay [5], in assay [7] and in [8] was “inactive” each time. In addition, in assay [17], the Potency result was “inactive”. For the same molecule, the outcome in [6], in assay [11], in [12], in [13], in [19] and in assay [20] was inactive. In addition, in assay [18], the outcome was inactive.

Regarding `CCCCCCCO`, the Potency entry in assay [2], in [3], in assay [4], in assay [5], in assay [7] and in [8] was “inactive” in each case. For the same molecule, the Potency result in assay [16] and in assay [17] was “inactive” each time. Also, the molecule was classed as inactive in assay [6], in assay [11], in assay [12], in assay [13], in assay [19] and in assay [20]. Further, in assay [18], the molecule was classed as inactive.

Regarding `O=[N+]([O-])c1ccc2nc[nH]c2c1`, the Potency result in [2], in assay [3], in assay [4], in assay [5], in assay [7] and in assay [8] was “inactive” in each case. The Potency entry in assay [17] was “inactive”. Further, the outcome in [6], in [11], in [12], in assay [13], in assay [19] and in [18] was inactive.

For `O=C1CCCC1`, the Potency entry in [2], in [3], in assay [4], in [5], in assay [8] and in assay [9] was “inactive” in each case. The Potency entry in [16] and in [17] was “inactive” each time. The molecule was called inactive in assay [10], in assay [12], in [13], in assay [19], in [20] and in assay [14]. Further, the call in assay [15] and in [18] was inactive.
